Compound activity deposited in PubChem BioAssay by Broad Institute.
This excerpt belongs to a sample that is enriched for hits.
EZH2 inh – EZH2 (human) methyltransferase inhibition; Q15910; PRC2 H3K27 methylation, DELFIA TRF, 1 h; inhibition, % at 12.5 µM; actives 0.35% (n = 57,000); AID 651548;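 active = mean inhibition of replicates at least 50% and every single replicate also reaching 50%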;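 also: dimethyl H3K27 on biotinylated H3 21-44 peptide detected by antibody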
Hits are given with their value; n = inactive.

SMILES | EZH2 inh
CC(C)(Sc1ccc(CCN(CCCCC2CCCCC2)C(=O)NC2CCCCC2)cc1)C(=O)O | 86
O=C(Nc1ccc2c(c1)[C@@H]1C[C@@H](CC(=O)N3CCOCC3)O[C@H](CO)[C@@H]1O2)c1ccc2c(c1)OCO2 | n
C[C@@H]1CN([C@@H](C)CO)S(=O)(=O)c2ccc(C3=CCCCC3)cc2O[C@@H]1CN(C)Cc1ccccc1 | n
C[C@H]1CN([C@@H](C)CO)C(=O)CCCn2cc(nn2)CO[C@H]1CN(C)C(=O)C1CC1 | n
COc1cc(Br)c(/C=N/NC(=O)c2ccccc2O)cc1OC | 67.1
NCC[C@H]1CC[C@H](NS(=O)(=O)c2ccccc2F)[C@@H](CO)O1 | n
Oc1ccc(CCCCC(CCc2ccc(O)cc2)O[C@@H]2OC[C@@H](O)[C@H](O)[C@H]2O)cc1 (some centres not stated) | n
O=c1cc(-c2ccc(O)cc2)oc2c(C3OCC(O)C(O)C3O)c(O)c(C3OC(CO)C(O)C(O)C3O)c(O)c12 (configuration not stated) | 58
CC(C)NC(=O)N(C)C[C@H]1Oc2cc(C3=CCCCC3)ccc2S(=O)(=O)N([C@H](C)CO)C[C@H]1C | n
CC1CCC2(C)C(CC(O)C(O)C2(O)CO)C1(C)CCc1ccoc1 (configuration not stated) | n
CC(O)CCCc1cc(O)cc(O[C@@H]2O[C@H](CO)[C@@H](O)[C@H](O)[C@H]2O)c1 (some centres not stated) | n
CCc1cc2c(SCC(=O)Nc3cccc(OC)c3)ncnc2s1 | n
CCCC#Cc1cnc2c(c1)C(=O)N([C@@H](C)CO)C[C@@H](C)[C@H](CN(C)C(=O)CN1CCOCC1)O2 | n
C[C@@H]1CN([C@H](C)CO)C(=O)c2cccc(NC(=O)Nc3cccc4ccccc34)c2O[C@@H]1CN(C)Cc1ccc(C(=O)O)cc1 | n
CO[C@H]1CN(C)C(=O)c2ccc(NS(=O)(=O)CC(F)(F)F)cc2OC[C@@H](C)NC[C@@H]1C | n
COc1c(OC)c(O)c2c(=O)cc(-c3ccc(O)cc3)oc2c1OC | n
CCC(=O)N1C[C@@H](C)[C@H](OC)CN(C)C(=O)c2ccc(NC(=O)C3CCCCC3)cc2OC[C@H]1C | n
Cc1ccccc1-c1nc(SCC(=O)Nc2sc3c(c2C#N)CCCC3)n[nH]1 | 55
OC[C@H]1O[C@@H](OC(CCCCc2ccc(O)cc2)CCc2ccc(O)cc2)[C@H](O)[C@@H](O)[C@@H]1O (some centres not stated) | 73
COc1ccc(NC(=O)CN2C(=O)c3cccc4cccc2c34)cc1OC | n
COc1ccc(NC(=O)COc2ccc3ccccc3c2Br)c([N+](=O)[O-])c1 | n
COc1ccc(NC(=O)CSc2nnc(C)c(=O)[nH]2)cc1Cl | n
Clc1ccc(CSc2nnc(-c3ccco3)n2Cc2ccco2)c(Cl)c1 | n
COCC#Cc1ccc2c(c1)O[C@@H](CN(C)C(=O)CC1CC1)[C@@H](C)CN([C@H](C)CO)S2(=O)=O | n
Cc1noc(C)c1NC(=O)N(C)C[C@H]1Oc2ccc(NC(=O)CCCCCC(=O)Nc3ccccc3N)cc2C(=O)N([C@@H](C)CO)C[C@H]1C | n
SMILES | EZH2 inh
Cc1cc(-c2ccccc2)nc(SCC(=O)Nc2sc3c(c2C#N)CCCC3)n1 | n
CC(C)=CCc1cc(O[C@@H]2O[C@H](CO)[C@@H](O)[C@H](O)[C@H]2O)cc(CC=C(C)C)c1C(O)C(=O)O (some centres not stated) | 99
CN(C)/C=C/C=C1C(=O)CCCC1=O | 54
COc1ccc(/C=N/NC(=O)c2ccccc2O)cc1Br | n
O=C(N[C@@H]1CC[C@@H](CCNC(=O)c2ccccc2F)O[C@@H]1CO)c1ccc2c(c1)OCO2 | n
C[C@@H]1CN([C@H](C)CO)C(=O)c2cc(NC(=O)CCC(F)(F)F)ccc2O[C@@H]1CN(C)S(C)(=O)=O | n
C[C@H](CO)N1C[C@H](C)[C@H](CN(C)Cc2ccncc2)Oc2ccc(NS(=O)(=O)c3ccccc3)cc2C1=O | n
C[C@H](CO)N1C[C@H](C)[C@H](CN(C)Cc2ccccc2)Oc2cc(C3=CCCCC3)ccc2S1(=O)=O | n
Cc1cc(C(F)(F)F)nc(SCc2cccc(C(=O)O)c2)n1 | n
O=C(O)CCCC[C@@H]1SC[C@@H]2NC(=O)N[C@@H]21 | 99.1
Cc1cc(Cl)c(S(=O)(=O)Nc2cccc(C(F)(F)F)c2)cc1OCC(N)=O | n
Cc1cccc(C(=O)O)c1NC(=O)C(C)Oc1ccc(Cl)cc1Cl (configuration not stated) | n
C[C@@H]1CN([C@H](C)CO)C(=O)c2cccc(NC(=O)c3ccncc3)c2O[C@@H]1CN(C)S(C)(=O)=O | n
O=C(C[C@H]1C=C[C@@H](NC(=O)C2CCC2)[C@@H](CO)O1)NC1CCCCC1 | n
CO[C@@H]1CN(C)C(=O)c2ccc(NC(=O)C3CC3)cc2OC[C@H](C)N(Cc2cccc(F)c2)C[C@@H]1C | n
O=C(NO)c1cccc(C(=O)N/N=C/c2ccc3ccccc3c2)c1 | n
